Activity calls are given as the source filed them. How the source made its calls: active means hit-call score of the fitted dose curve at least 0.9, where 1 is the maximum; inactive means score below 0.9.
read-out: Intercellular Adhesion Molecule 1 (ICAM1), ICAM1 (gene 3383); assay: BSK_3C_ICAM1: BioMAP Diversity Plus: 3C Assay for Intercellular Adhesion Molecule 1 (ICAM1) Biomarker Activity (AID 2283003); conditions: primary human endothelial cells (HUVEC); actives raise or lower the signal
Method in brief: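 ICAM-1 levels measured by ELISA after HUVEC cultures in the 3C system had been dosed for 24 h. Gain or loss of signal relative to DMSO was fitted in both directions.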

SMILES | outcome
CC1=C(C)S(=O)(=O)CCS1(=O)=O | inactive
C#CC(O)C(CC)CCCC (stereo not given) | inactive
COC(=O)CCC(=O)OC | inactive
Cc1cn([C@H]2C=C[C@@H](CO)O2)c(=O)[nH]c1=O | inactive
S=c1[nH]c2ccccc2s1 | inactive
CC(N)=O | inactive
NCCOCCOCCN | inactive
OCC(CO)n1cnc(-c2ccc(F)cc2)c1-c1ccnc(Oc2ccccc2)n1 | inactive
Cc1occc(=O)c1O | inactive
O=C(NS(=O)(=O)/C=C/c1cccs1)c1ccc(F)cc1Br | inactive
CCCCC(CC)CO (stereo not given) | inactive
CSc1ccc(Oc2ccc(S(N)(=O)=O)cc2CN(C)C)cc1C | inactive
CCCCCCCCCCCCCCOS(=O)(=O)O | inactive
CCCC(=O)O | inactive
O=C1c2c(O)cccc2Cc2cccc(O)c21 | inactive
CN(C)CCCN(C)CCCN(C)C | inactive
CCCCc1nc2cccnc2n1Cc1ccc(-c2ccccc2-c2nnn[nH]2)cc1 | inactive
CCCCCCCC(=O)OC | inactive
CC(C)(C)c1ccccc1 | inactive
C/C=C/C=C/C(=O)O | inactive
CCCC[C@H]1CN(CC2CCOCC2)C(=O)OC12CCN(C1(C)CCN(C(=O)c3c(C)ncnc3C)CC1)CC2 | inactive
Cn1cnc2c1c(=O)[nH]c(=O)n2C | inactive
CC(=O)O | inactive
CCCCC(CC)COC(=O)CCCCCCCC(=O)OCC(CC)CCCC (stereo not given) | inactive
CC(=O)CC(c1ccccc1)c1c(O)c2ccccc2oc1=O (stereo not given) | inactive
C=CCc1ccc(OC)c(OC)c1 | inactive
CS(=O)(=O)c1ccc([C@@H](C[C@H]2CCC(=O)C2)C(=O)Nc2cnccn2)cc1Cl | inactive
O=C1O[C@H]([C@H](O)CO)C(O)=C1O | inactive
CC(=O)S[C@H](C(=O)N[C@H]1Cc2ccccc2[C@H]2CCC[C@@H](C(=O)O)N2C1=O)C(C)C | inactive
c1ccc2occc2c1 | inactive

read-out: not listed separately; assay: BSK_3C_Proliferation: Cell Proliferation Assessment in the BioMAP Diversity Plus: 3C Assay (AID 2283006); conditions: primary human endothelial cells (HUVEC);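 on AC50: potency may reflect either rise or fall in cell number versus DMSO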
Method in brief: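 Read-out is total protein by SRB absorbance at 560 nm, taken as a proxy for relative cell number. Primary human umbilical vein endothelium cultured below confluence was dosed for 48 h, TCA-fixed and SRB-stained; curves were fitted bidirectionally versus DMSO.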

SMILES | outcome | AC50
CC1=C(C)S(=O)(=O)CCS1(=O)=O | inactive | –
C#CC(O)C(CC)CCCC (stereo not given) | inactive | –
COC(=O)CCC(=O)OC | inactive | –
Cc1cn([C@H]2C=C[C@@H](CO)O2)c(=O)[nH]c1=O | inactive | –
S=c1[nH]c2ccccc2s1 | inactive | –
CC(N)=O | inactive | –
NCCOCCOCCN | inactive | –
OCC(CO)n1cnc(-c2ccc(F)cc2)c1-c1ccnc(Oc2ccccc2)n1 | inactive | –
Cc1occc(=O)c1O | inactive | –
O=C(NS(=O)(=O)/C=C/c1cccs1)c1ccc(F)cc1Br | – | 2.87 µM (active)
CCCCC(CC)CO (stereo not given) | inactive | –
CSc1ccc(Oc2ccc(S(N)(=O)=O)cc2CN(C)C)cc1C | – | 20 µM (active)
CCCCCCCCCCCCCCOS(=O)(=O)O | – | 30.1 µM (active)
CCCC(=O)O | inactive | –
O=C1c2c(O)cccc2Cc2cccc(O)c21 | – | 15 µM (active)
CN(C)CCCN(C)CCCN(C)C | inactive | –
CCCCc1nc2cccnc2n1Cc1ccc(-c2ccccc2-c2nnn[nH]2)cc1 | inactive | –
CCCCCCCC(=O)OC | inactive | –
CC(C)(C)c1ccccc1 | inactive | –
C/C=C/C=C/C(=O)O | inactive | –
CCCC[C@H]1CN(CC2CCOCC2)C(=O)OC12CCN(C1(C)CCN(C(=O)c3c(C)ncnc3C)CC1)CC2 | inactive | –
Cn1cnc2c1c(=O)[nH]c(=O)n2C | inactive | –
CC(=O)O | inactive | –
CCCCC(CC)COC(=O)CCCCCCCC(=O)OCC(CC)CCCC (stereo not given) | inactive | –
CC(=O)CC(c1ccccc1)c1c(O)c2ccccc2oc1=O (stereo not given) | inactive | –
C=CCc1ccc(OC)c(OC)c1 | inactive | –
CS(=O)(=O)c1ccc([C@@H](C[C@H]2CCC(=O)C2)C(=O)Nc2cnccn2)cc1Cl | inactive | –
O=C1O[C@H]([C@H](O)CO)C(O)=C1O | inactive | –
CC(=O)S[C@H](C(=O)N[C@H]1Cc2ccccc2[C@H]2CCC[C@@H](C(=O)O)N2C1=O)C(C)C | inactive | –
c1ccc2occc2c1 | inactive | –
